# Laboratory results taken from PubChem BioAssay (EPA / NIEHS).
# Records with an inconclusive call do not appear. Activity calls are given as the source filed them. How the source made its calls: active means hit-call score of the fitted dose curve at least 0.9, where 1 is the maximum; inconclusive means response in the unintended direction; inactive means score below 0.9.
# Read-out: xenobiotic metabolism (CYP1A2), CYP1A2 (gene 1544)
# Assay: CLD_CYP1A2_6hr: CellzDirect (CLD) Gene Expression Assay for xenobiotic metabolism (CYP1A2) at 6 hours (AID 2283663);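 on AC50: potency is for induction meaning a rise in mRNA above DMSO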
# Procedure: CLD_6hr is a cell-based, multiplexed-readout assay that uses hepatocyte, a human liver primary cell, with measurements taken at 6 hours after chemical dosing in a 96-well plate.CLD_CYP1A2_6hr is one of 16 assay component(s) measured or calculated from the CLD_6hr assay. It is designed to make measurements of mRNA induction, a form of inducible reporter, as detected with chemiluminescence signals by Quantitative Nuclease Protection Assay (qNPA) technology.Data from the assay component CLD_CYP1A2_6hr was analyzed at the endpoint, CLD_CYP1A2_6hr, in the positive analysis fitting direction relative to DMSO as the negative control and baseline of activity. Using a type of inducible reporter, gain-of-signal activity can be used to understand changes in the reporter gene as they relate to the gene CYP1A2. Furthermore, this assay endpoint can be referred to as a primary readout. To generalize the intended target to other relatable targets, this assay endpoint is annotated to the cyp intended target family, where subfamily is xenobiotic metabolism.
# Human hepatocyte cultures were treated daily for two consecutive days with fresh dosing solutions containing appropriate concentrations of the 320 ToxCast chemicals (chemical identities were blinded to CellzDirect and other ToxCast collaborators), vehicle control (0.2% DMSO), and positive control inducers as summarized in Table 1. Due to the large number of treatment groups and chemicals examined, the ToxCast chemicals were divided into two groups (spanning two independent cultures of hepatocytes from separate donor preparations (Hu778: ToxCast plates 1 and 2; Hu776: ToxCast plates 3 and 4). Each preparation of human hepatocyte cultures was treated with respective vehicle control, medium only control, set of six positive controls/reference chemicals for the five hepatic receptor pathways, and a subset of eight of the ToxCast chemicals (indoxacarb, pyrithiobac-sodium, norflurazon, cyhalofop-butyl, methomyl, thiram, acetochlor, and propiconazole). These replicate data, coupled with internal replicates designed within the blinded ToxCast chemical library, provided additional data to evaluate interindividual differences between hepatocyte preparations and their potential impact on chemical profiles.Cell morphology and integrity were evaluated using phase-contrast microscopy as an indicator of hepatocyte cell health (Tyson & Green, 1987). Cultures for each treatment group (i.e., media, vehicle [0.2% DMSO], positive control inducers [multiple concentrations], and the ToxCast chemicals [multiple concentrations]) were observed and cell morphology was assessed relative to vehicle control cultures at each harvest time point (0, 6, 24, or 48 h). […] Images were evaluated at the conclusion of the study to assess changes in cell integrity and account for the effects of chemical exposure on uncharacteristic changes in concentration-dependent gene expression profiles. The results from these determinations of apparent cytotoxicity were annotated (yes/no) alongside the corresponding qNPA data for reference.At the conclusion of each treatment period, hepatocyte cultures (96-well) were washed with 1 volume of HBSS, lysed by addition of 25 ul ArrayPlate lysis buffer (HTG, Tucson, AZ), and 70 ul/well of Denaturation Oil, denatured by incubation at 95C for 10 min, and frozen at approximately -70C until analysis by nuclease protection assay (qNPA) (Roberts et al., 2007). For qNPA analysis, cell lysates were thawed at 50C for approximately 30 min, qNPA probes were added, and samples were incubated at 95C for 10 min to begin the detection process by denaturing the target RNA, dissociating the duplexes and secondary structure hybridization. At the conclusion of the hybridization period, S1 nuclease reagent was added to each sample to digest all nonprotected nucleotides at 50C for 60-90 min. […]
SMILES,outcome,AC50
CCCOC(=O)c1ccc(C(=O)OCCC)nc1,inactive,–
COC(=O)c1cccc(C)c1S(=O)(=O)NC(=O)Nc1nc(OCC(F)(F)F)nc(N(C)C)n1,–,5980 nM (active)
S=C([S-])NCCNC(=S)[S-].[Mn+2],inactive,–
CCCN(CCC)C(=O)SCC,inactive,–
CCCN(CCC)c1c([N+](=O)[O-])cc(C(F)(F)F)c(N)c1[N+](=O)[O-],inactive,–
COC(=O)c1ccccc1C(=O)O,inactive,–
N#CSCSc1nc2ccccc2s1,inactive,–
COC(=O)c1ccc(I)cc1S(=O)(=O)NC(=O)Nc1nc(C)nc(OC)n1,inactive,–
COC(=O)c1c(Cl)nn(C)c1S(=O)(=O)NC(=O)Nc1nc(OC)cc(OC)n1,–,2540 nM (active)
CCCCOC(=O)C(C)Oc1ccc(Oc2ccc(C(F)(F)F)cn2)cc1 (stereo not given),inactive,–
CCOC(=O)[C@H](C)Oc1ccc(Oc2nc3ccc(Cl)cc3o2)cc1,inactive,–
COC(=O)CSc1cc(N=c2sc(=O)n3n2CCCC3)c(F)cc1Cl,inactive,–
CCC(C)OC(=O)N1CCCCC1CCO (stereo not given),inactive,–
CCC(O)=C1C(=O)CC(C(=O)O)CC1=O (stereo not given),–,1890 nM (active)
CCCCOC(=O)[C@@H](C)Oc1ccc(Oc2ccc(C(F)(F)F)cn2)cc1,inactive,–
CCCCC(CC)COC(=O)c1ccccc1C(=O)O (stereo not given),inactive,–
COCCO,inactive,–
CCOC(=O)C(C)Oc1ccc(Oc2cnc3cc(Cl)ccc3n2)cc1 (stereo not given),inactive,–
CCOC(=O)COc1cc(-n2ncc(C(F)(F)F)c(C)c2=O)c(F)cc1Cl,inactive,–
CC(C)(C)[C@@H](O)[C@@H](Cc1ccc(Cl)cc1)n1cncn1,inactive,–

SMILES,outcome,AC50
CSC(=O)c1cccc2nnsc12,–,33300 nM (active)
CC(C)(c1ccc(O)cc1)c1ccc(O)cc1,inactive,–
CCCCOCCOCCOCc1cc2c(cc1CCC)OCO2,–,5750 nM (active)
CCNc1nc(N)nc(Cl)n1,inactive,–
Oc1ccc(C(c2ccc(O)cc2)C(Cl)(Cl)Cl)cc1,–,266 nM (active)
c1ccc(Nc2ccccc2)cc1,inactive,–
CCN(CC)C(=O)c1cccc(C)c1,inactive,–
CC1(C)C(C=C(Cl)Cl)C1C(=O)OCc1cccc(Oc2ccccc2)c1 (stereo not given),inactive,–
c1ccc2[nH]c(-c3cscn3)nc2c1,–,5820 nM (active)
CCCOC(=O)NCCCN(C)C,inactive,–
O=C(Nc1ccc([N+](=O)[O-])cc1Cl)c1cc(Cl)ccc1O,–,163 nM (active)
OB(O)O,inactive,–
O=C(O)C1(C(=O)Nc2ccc(Cl)cc2Cl)CC1,inactive,–
CCCCC(CC)CN1C(=O)C2C3C=CC(C3)C2C1=O (stereo not given),inactive,–
CCCCCOC(=O)COc1cc(N2C(=O)C3=C(CCCC3)C2=O)c(F)cc1Cl,inactive,–
CCN(Cc1c(F)cccc1Cl)c1c([N+](=O)[O-])cc(C(F)(F)F)cc1[N+](=O)[O-],–,1740 nM (active)
COc1nc(C)nc(NC(=O)NS(=O)(=O)c2ccccc2OCCCl)n1,inactive,–
CCOC(=O)C(C)Oc1ccc(Oc2nc3ccc(Cl)cc3o2)cc1 (stereo not given),inactive,–
CCCCCCC(C)OC(=O)COc1nc(F)c(Cl)c(N)c1Cl (stereo not given),inactive,–
S=C(S)NCCNC(=S)S.[Mn+2].[S-]C([S-])=NCCN=C([S-])[S-].[Zn+2],–,2750 nM (active)
